# Laboratory results: PubChem BioAssay AID1159580 (chemical genetic matrix, 2015)
# Screen size: about 5,500 compounds; about 2,000 (36%) were called active. Inconclusive results (about 18%) are left out. The list shows a part of the results. A number with no mark means an inactive call. Cut-off read from the data, not from the text of the source: active = normalized growth mostly below about 0.91 (no sharp cut-off); inconclusive = no clear call, values can overlap the other calls; inactive = mostly above about 0.92.
# Experiment: chemical genetic growth profiling, strain panel (AID 1159580);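 note: tested at 20 µM; growth read once vehicle control cultures reached saturation at 30 °C; 1 = growth at the plate median or of vehicle wells; lower values mean less growth of the strain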
# Settings: S. cerevisiae deletion strains, growth OD
# [1] = locus YAR019C, strain CDC15, active compounds read low
# [2] = locus YBL105C, strain PKC1, active compounds read low
# [3] = locus YBR135W, strain CKS1, active compounds read low
# [4] = locus YBR136W, strain MEC1, active compounds read low
# [5] = locus YBR160W, strain CDC28, active compounds read low
# [6] = locus YDL017W, strain CDC7, active compounds read low
# [7] = locus YDL028C, strain MPS1, active compounds read low
# [8] = locus YDL101C, strain DUN1, active compounds read low
# [9] = locus YDL108W, strain KIN28, active compounds read low
# [10] = locus YDL132W, strain cdc53, active compounds read low
# [11] = locus YDL214C, strain PRR2, active compounds read low
# [12] = locus YDR052C, strain DBF4, active compounds read low
# [13] = locus YDR054C, strain cdc34, active compounds read low
# [14] = locus YDR226W, strain ADK1, active compounds read low
# [15] = locus YDR477W, strain SNF1, active compounds read low
# [16] = locus YER123W, strain YCK3, active compounds read low
# [17] = locus YER133W, strain GLC7, active compounds read low
# [18] = locus YFL009W, strain cdc4, active compounds read low
# [19] = locus YFL029C, strain CAK1, active compounds read low
# [20] = locus YFR003C, strain YPI1, active compounds read low
# [21] = locus YFR019W, strain FAB1, active compounds read low
# [22] = locus YFR028C, strain CDC14, active compounds read low
# [23] = locus YGR040W, strain KSS1, active compounds read low
# [24] = locus YGR052W, strain FMP48, active compounds read low
# [25] = locus YGR092W, strain DBF2, active compounds read low
# [26] = locus YHR030C, strain SLT2, active compounds read low
# [27] = locus YHR079C, strain IRE1, active compounds read low
# [28] = locus YHR082C, strain KSP1, active compounds read low
# [29] = locus YHR205W, strain SCH9, active compounds read low
# [30] = locus YIL147C, strain SLN1, active compounds read low
# [31] = locus YJL095W, strain BCK1, active compounds read low
# [32] = locus YJL128C, strain PBS2, active compounds read low
# [33] = locus YJL157C, strain FAR1, active compounds read low
# [34] = locus YJR016C, strain ILV3, active compounds read low
# [35] = locus YJR066W, strain TOR1 (second series), active compounds read low
# [36] = locus YJR066W, strain TOR1, active compounds read low
# [37] = locus YKL048C, strain ELM1, active compounds read low
# [38] = locus YKL067W, strain YNK1, active compounds read low
# [39] = locus YKL101W, strain HSL1, active compounds read low
# [40] = locus YKL193C, strain SDS22, active compounds read low
# [41] = locus YKL203C, strain TOR2, active compounds read low
# [42] = locus YLR113W, strain HOG1, active compounds read low
# [43] = locus YLR133W, strain CKI1, active compounds read low
# [44] = locus YLR403W, strain SFP1, active compounds read low
# [45] = locus YML070W, strain DAK1, active compounds read low
# [46] = locus YMR001C, strain CDC5, active compounds read low
# [47] = locus YMR205C, strain PFK2 (second series), active compounds read low
# [48] = locus YMR277W, strain FCP1, active compounds read low
# [49] = locus YNL006W, strain LST8, active compounds read low
# [50] = locus YNL020C, strain ARK1, active compounds read low
# [51] = locus YNL161W, strain CBK1, active compounds read low
# [52] = locus YNL183C, strain NPR1, active compounds read low
# [53] = locus YNL207W, strain RIO2, active compounds read low
# [54] = locus YNL222W, strain SSU72, active compounds read low
# [55] = locus YNL307C, strain MCK1 (second series), active compounds read low
# [56] = locus YOL078W, strain AVO1, active compounds read low
# [57] = locus YOL136C, strain PFK27, active compounds read low
# [58] = locus YOR061W, strain CKA2, active compounds read low
# [59] = locus YOR119C, strain RIO1, active compounds read low
# [60] = locus YOR231W, strain MKK1, active compounds read low
# [61] = locus YOR329C, strain SCD5, active compounds read low
# [62] = locus YPL031C, strain PHO85, active compounds read low
# [63] = locus YPL153C, strain RAD53, active compounds read low
# [64] = locus YPL204W, strain HRR25, active compounds read low
# [65] = locus YPL209C, strain IPL1, active compounds read low
# [66] = locus YPL256C, strain CLN2, active compounds read low
# [67] = locus YPR025C, strain CCL1, active compounds read low
# [68] = locus YPR106W, strain ISR1, active compounds read low
# [69] = locus YPR111W, strain DBF20, active compounds read low
# [70] = strain NNK1, active compounds read low
# [71] = strain TSCII, active compounds read low
smiles,measurement,setting,value
Cc1cc(Cl)ccc1NC(=S)NNC(=S)Nc1ccc(F)cc1,normalized growth,[1],0.968
same,normalized growth,[2],0.974
same,normalized growth,[3],0.972
same,normalized growth,[4],0.97
same,normalized growth,[5],0.966
same,normalized growth,[6],0.975
same,normalized growth,[7],0.969
same,normalized growth,[8],0.973
same,normalized growth,[9],0.97
same,normalized growth,[10],0.966
same,normalized growth,[11],0.943
same,normalized growth,[12],0.968
same,normalized growth,[13],0.943
same,normalized growth,[14],0.971
same,normalized growth,[15],0.898
same,normalized growth,[16],0.878
same,normalized growth,[17],0.925
same,normalized growth,[18],0.964
same,normalized growth,[19],0.965
same,normalized growth,[20],0.957
same,normalized growth,[21],0.964
same,normalized growth,[22],0.956
same,normalized growth,[23],0.912
same,normalized growth,[24],1.04
same,normalized growth,[25],0.863
same,normalized growth,[26],0.763 (active)
same,normalized growth,[27],0.902
same,normalized growth,[28],0.986
same,normalized growth,[29],0.914
same,normalized growth,[30],0.964
same,normalized growth,[31],0.869
same,normalized growth,[32],0.93
same,normalized growth,[33],0.919
same,normalized growth,[34],0.96
same,normalized growth,[35],0.911
same,normalized growth,[36],0.917
same,normalized growth,[37],0.97
same,normalized growth,[38],0.916
same,normalized growth,[39],0.935
same,normalized growth,[40],0.964
same,normalized growth,[41],0.954
same,normalized growth,[42],0.929
same,normalized growth,[43],0.926
same,normalized growth,[44],0.896
same,normalized growth,[45],0.928
same,normalized growth,[46],0.965
same,normalized growth,[47],0.939
same,normalized growth,[48],0.95
same,normalized growth,[49],0.964
same,normalized growth,[50],0.921
same,normalized growth,[51],0.973
same,normalized growth,[52],0.923
same,normalized growth,[53],0.961
same,normalized growth,[54],0.972
same,normalized growth,[55],0.9
same,normalized growth,[56],0.957
same,normalized growth,[57],0.916
same,normalized growth,[58],0.937
same,normalized growth,[59],0.977
same,normalized growth,[60],0.924
same,normalized growth,[61],0.972
same,normalized growth,[62],0.899
same,normalized growth,[63],0.884
same,normalized growth,[64],0.861
same,normalized growth,[65],0.969
same,normalized growth,[66],0.904
same,normalized growth,[67],0.973
same,normalized growth,[68],0.971
same,normalized growth,[69],0.969
same,normalized growth,[70],0.96
same,normalized growth,[71],0.966
CCOC(=O)/C(=N/Nc1c(Cl)cccc1Cl)c1csc(N)n1,normalized growth,[1],0.968
same,normalized growth,[2],0.982
same,normalized growth,[3],0.973
same,normalized growth,[4],0.972
same,normalized growth,[5],0.984
same,normalized growth,[6],0.98
same,normalized growth,[7],0.975
same,normalized growth,[8],0.986
same,normalized growth,[9],0.97
same,normalized growth,[10],0.971
same,normalized growth,[11],0.89
same,normalized growth,[12],0.973
same,normalized growth,[13],0.996
same,normalized growth,[14],0.973
same,normalized growth,[15],0.864
same,normalized growth,[16],0.906
same,normalized growth,[17],0.868
same,normalized growth,[18],0.959
same,normalized growth,[19],0.966
same,normalized growth,[20],0.97
same,normalized growth,[21],0.971
same,normalized growth,[22],0.968
same,normalized growth,[23],0.884
same,normalized growth,[24],0.933
same,normalized growth,[25],0.834
same,normalized growth,[26],0.69 (active)
same,normalized growth,[27],0.837
same,normalized growth,[28],0.973
same,normalized growth,[29],0.994
same,normalized growth,[30],0.968
same,normalized growth,[31],0.873
same,normalized growth,[32],0.995
same,normalized growth,[33],0.864
same,normalized growth,[34],0.976
same,normalized growth,[35],0.868
same,normalized growth,[36],0.906
same,normalized growth,[37],0.986
same,normalized growth,[38],0.892
same,normalized growth,[39],0.918
same,normalized growth,[40],0.976
same,normalized growth,[41],0.921
same,normalized growth,[42],0.801 (active)
same,normalized growth,[43],0.913
same,normalized growth,[44],0.864
same,normalized growth,[45],0.889
same,normalized growth,[46],0.976
same,normalized growth,[47],0.925
same,normalized growth,[48],0.975
same,normalized growth,[49],0.968
same,normalized growth,[50],0.904
same,normalized growth,[51],0.969
same,normalized growth,[52],0.91
same,normalized growth,[53],0.947
same,normalized growth,[54],0.969
same,normalized growth,[55],0.898
same,normalized growth,[56],0.978
same,normalized growth,[57],0.893
same,normalized growth,[58],0.906
same,normalized growth,[59],0.975
same,normalized growth,[60],0.864
same,normalized growth,[61],0.975
same,normalized growth,[62],0.852
same,normalized growth,[63],0.858
same,normalized growth,[64],0.805
same,normalized growth,[65],0.973
same,normalized growth,[66],0.859 (active)
same,normalized growth,[67],0.976
same,normalized growth,[68],0.966
same,normalized growth,[69],0.947
same,normalized growth,[70],0.97
same,normalized growth,[71],0.963
